Bioassay records as filed in PubChem.
Sampled rows, rich in hits. Any-hit rate of the full collection: about 1.3%.
EPAC1 antagonist = antagonists of human EPAC1; EPAC1 GEF assay, Rap1b-BODIPY-GDP exchange fluorescence; Potency, µM (series often up to 115 µM), inactives show at the top dose activity change, negative = inhibition, actives largely listed as inhibitors; 360,000 tested, 0.14% active; AID 720709;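 also: plate controls were vehicle for no effect and positive control for full effect; nearly all actives have a fitted effect of over 50% in size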
EPAC2 agonist = agonists of human EPAC2 (RAPGEF4); Q8WZA2; EPAC2 activation, biochemical qHTS; response scale: 100% = 6.5 mM cAMP response; Potency, µM (series often up to 154 µM), without a hit: at the highest dose activation, actives largely listed as activators; 360,000 tested, 0.079% active; also: nearly all actives have a fitted effect of over 50% in size
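Exchange assay: 100 nM EPAC2 with 250 nM Rap1B-BODIPY-GDP and 50 uM GDP. Fluorescence (ex 480/em 540 nm) read every 5 min for 30 min at room temperature. Data normalized to 6.5 mM cAMP as agonist control.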
USP1-UAF1 inh = USP1/UAF1 (human) deubiquitinase inhibition; O94782; recombinant USP1/UAF1, Ub-Rhodamine cleavage fluorescence; Potency, µM (titrated, usually from 57.1 µM), inactives show top-dose activity change, negative = inhibition, actives largely listed as inhibitors; 390,000 tested, 0.23% active; also: % is scaled to controls: 0 for no effect and ±100 for the full control effect; nearly all actives have a fitted effect of over 60% in size
Target sequence (O94782 whole entry, looked up): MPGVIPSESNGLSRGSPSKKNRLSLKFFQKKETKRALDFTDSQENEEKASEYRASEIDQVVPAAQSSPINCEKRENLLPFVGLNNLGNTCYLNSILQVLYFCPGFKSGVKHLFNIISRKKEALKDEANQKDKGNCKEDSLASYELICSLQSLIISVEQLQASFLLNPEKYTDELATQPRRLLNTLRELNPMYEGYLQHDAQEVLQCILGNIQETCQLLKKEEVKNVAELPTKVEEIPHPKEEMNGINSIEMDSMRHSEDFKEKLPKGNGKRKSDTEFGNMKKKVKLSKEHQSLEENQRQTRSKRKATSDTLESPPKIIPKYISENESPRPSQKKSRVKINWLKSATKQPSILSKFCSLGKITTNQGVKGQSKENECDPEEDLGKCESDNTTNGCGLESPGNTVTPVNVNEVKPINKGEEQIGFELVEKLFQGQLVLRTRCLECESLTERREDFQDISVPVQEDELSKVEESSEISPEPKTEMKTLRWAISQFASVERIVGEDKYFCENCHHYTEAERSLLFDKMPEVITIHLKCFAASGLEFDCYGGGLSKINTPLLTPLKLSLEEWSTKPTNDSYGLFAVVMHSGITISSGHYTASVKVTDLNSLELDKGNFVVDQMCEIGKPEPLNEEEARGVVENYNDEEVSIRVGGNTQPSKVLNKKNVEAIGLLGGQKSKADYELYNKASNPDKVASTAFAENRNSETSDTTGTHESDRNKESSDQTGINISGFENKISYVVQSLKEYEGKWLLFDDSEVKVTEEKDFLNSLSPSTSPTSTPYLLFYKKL
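USP1/UAF1 complex at 1 nM was preincubated with compound for 15 min at room temperature, then Ub-Rho substrate (150nM final) was added. Fluorescence (480/540 nm) was read kinetically, 6 reads every 60 seconds.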
EPAC1 ag = activates human EPAC1 exchange factor | O95398 | EPAC1 agonist qHTS, biochemical assay; response scale: 100% = response to 6.5 mM cAMP | Potency, µM (titrated, usually from 154 µM), inactives show top-dose activation, usual class: activators | 360,000 tested, 0.073% active | AID 720707; also: nearly all actives have a fitted effect of over 60% in size
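Read-out is the fluorescence drop as BODIPY-GDP leaves Rap1B (480 nm excitation, 540 nm emission), recorded every 5 minutes over 30 minutes. Reactions held 100 nM EPAC1, 250 nM Rap1B–BODIPY-GDP and 50 uM GDP, with 6.5 mM cAMP setting full activation.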
EPAC2 antagonist = antagonists of human EPAC2; 360,000 tested, 0.18% active; Q8WZA2; Potency, µM (doses to about 114 µM), for inactives: at the highest dose activity, negative = inhibition, usual class: inhibitors; EPAC2 GEF exchange of Rap1B-BODIPY-GDP, fluorescence; also: % is scaled to controls: 0 for no effect and ±100 for the full control effect; nearly all actives have a fitted effect of over 45% in size
12-LOX inh = ALOX12 (human) lipoxygenase inhibition; P18054; purified 12hLO, xylenol orange hydroperoxide absorbance; Potency, µM (titrated, usually from 108 µM), for inactives: at the top dose activity change, negative = inhibition, usual class: inhibitors; 580,000 tested, 1.1% active; also: % is scaled to controls: 0 for no effect and ±100 for the full control effect
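Purified human 12hLO at 150 nM in 25 mM Hepes, 0.01% Triton X-100, pH 7.0, preincubated 15 min at room temperature with compound. Reaction started with 40 uM arachidonic acid, 30 min at room temperature. Hydroperoxide measured by Fe-xylenol orange, 573/405 nm absorbance ratio.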
Active calls of the source: *; i = inactive; ? = inconclusive; · = not tested or not shown; ! = a repeat was not active; [ ] = dose if it differs, or a comment. Calls follow the shape of the dose curve; as a rule, active = well fitted curve in the direction sought with a large enough effect; inconclusive = small, poorly fitted or top-dose-only effect, or another doubt; inactive = no such curve, though single readings can be large; an effect the other way counts as inactive or inconclusive. Potency is read from the fitted curve at half-maximal effect.

SMILES	EPAC1 antagonist	EPAC2 agonist	USP1-UAF1 inh	EPAC1 ag	EPAC2 antagonist	12-LOX inh
Cc1ccc(Nc2ccc(C(N)=O)cc2[N+](=O)[O-])cc1C	-4%	4%	-23%	-12%	10%	7%
COC(=O)c1c(NC(=O)CN2CCN(C(=O)C3CCCO3)CC2)sc2c1CCC2 (centres undefined)	·	·	·	·	·	22%
O=C(NC(=S)Nc1ccc2c(c1)OCCO2)c1cccc2ccccc12	-4%	15%	-19%	13%	-2%	16µM*
N#Cc1c(N)sc2c1CCCCCC2	-16%	18%	-1%	11%	-9%	35µM*
CC(=O)Nc1ccc(S(=O)(=O)NCCc2csc(C)n2)cc1	-5%	4%	-10%	-2%	13%	-3%
CCCC[N+](CCCC)(CCCC)CCCC	·	·	·	·	·	11µM*
Cc1noc(C)c1-c1cc2c(cc(C)n2CCN(C)C)c(-c2ccccc2)n1	·	·	·	·	·	-6%[176 µM]
COc1ccc(C2CC(=O)N3CN(C4CCCCC4)CSC3=C2C#N)c(OC)c1 (centres undefined)	·	·	2.2µM*	·	·	40µM*
CCc1ccc(NC(=O)Nc2ccc3sc(NC(C)=O)nc3c2)cc1	·	·	·	·	·	7.1µM*
O=S(=O)(NCCSc1ccccc1)c1ccc(F)cc1	-27%	10%	-3%	4%	-6%	-1%
Cc1cc(OC(=O)c2ccccc2Cl)c([N+](=O)[O-])c(=O)[nH]1	-10%	9%	-22%	-12%	3%	40µM*
Cc1cccc(N(Cc2ccccc2)C(=O)c2ccccn2)c1	·	·	·	·	·	8%
Cc1ccc(-c2cc(C(=O)Nc3cccc(S(=O)(=O)N(C)C)c3)c3ccccc3n2)o1	-16%	18%	-18%	5%	16%	6.3µM*
CC(=O)OCCn1c2nc(=O)[nH]c(=O)c-2nc2cc(C)c(C)cc21	i	100µM*	28µM*	50µM*	i	-12%
Cc1ccc2c(c1)c(/C=C/c1cc[n+](C)cc1)c(C)n2C	6%	?	22µM*	?	2%	?
Cc1ccc(SCCN2CCN(Cc3ccccc3)CC2)cc1	5%	19%	-12%	9%	2%	?
CCCCCCCCCCCCOC(C)=O	·	·	·	·	·	-16%[176 µM]
COc1ccc2c(CN3CCC(C)CC3)cc(=O)oc2c1	·	·	·	·	·	-24%
O=C(N/N=C/c1ccncc1)c1cc([N+](=O)[O-])cc([N+](=O)[O-])c1O	-8%	6%	-19%	-6%	7%	50µM*
Cc1ccc(OCCn2c(=S)[nH]c3ccccc32)c(C(C)C)c1	-6%	1%	?	-1%	?	32µM*
CC(=O)Nc1ccccc1-c1c(C)nn2c1N(CCCc1ccccc1)CCC2	·	·	·	·	·	16µM*
Cc1ccc(-c2cc(C(=O)N3CC(C)CC(C)C3)c3ccccc3n2)o1 (centres undefined)	?	-4%	-7%	-12%	-7%	35µM*
CCOC(=O)c1c(NC(=O)C2=C(C)NC(=S)NC2c2ccc(F)cc2)sc(C)c1C (centres undefined)	-12%	12%	-3%	14%	-7%	28µM*
COc1ccc(-c2noc(Nc3ccc(OC)c(OC)c3)n2)cc1	·	·	·	·	·	-7%
COC(=O)c1ccc(NC(=O)CSc2nnc(COc3ccc4c(c3)CCCC4)o2)cc1	4%	11%	7%	5%	-1%	16%
SMILES	EPAC1 antagonist	EPAC2 agonist	USP1-UAF1 inh	EPAC1 ag	EPAC2 antagonist	12-LOX inh
COC(=O)c1cc(-c2c(C)oc3cc(OC(C)C)ccc3c2=O)c(C)o1	0%	7%	-9%	3%	9%	-28%
COc1ccc(NC(=O)c2cccs2)cc1	-4%	7%	-11%	0%	1%	-3%
CCc1c(C)sc(NC(=S)Nc2nc(C)cc(C)n2)c1C(=O)OC	-1%	-1%	-29%	-3%	-18%	22µM*
CN(CC(=O)Nc1cc2[nH]c(=O)[nH]c2cc1Br)Cc1ccccc1N1CCCCC1	·	·	·	·	·	36%
Cc1ccc(C2Cn3cnc(C(=O)N4CCC(C(=O)NCc5ccco5)CC4)c3CO2)cc1 (centres undefined)	·	·	·	·	·	5%
COc1cccc(C2C(C(=O)c3cccs3)=C(O)C(=O)N2c2cc(C)on2)c1 (centres undefined)	6%	2%	-9%	0%	13%	?
Cc1ccc(-c2ccc(/C=C3\SC(N4CCOCC4)=NC3=O)o2)cc1	-13%	-4%	-13%	9%	-2%	35µM*
COC(=O)c1ccc(OC(=O)c2ccc(COc3ccccc3)o2)cc1	·	·	·	·	·	14%
CC(=O)Nc1ccc(CN2CCn3c(nnc3C3CCNCC3)C2)cc1	·	·	·	·	·	11µM*
CCCCCCCCCCCCCCCCCCNc1ccn(C2OC(COP(=O)(O)OCC3OC(n4cc(F)c(=O)[nH]c4=O)CC3O)C(O)C2O)c(=O)n1 (centres undefined)	22µM*	9%	?	-35%	4%	?
CN(C)c1ccc(C(=O)C(=O)c2ccccc2)cc1	2%	12%	-25%	13%	?	0%
CCNc1ncc2nc(C)c(=O)n(C[C@H]3CCCO3)c2n1	·	·	·	·	·	0%
CC(=O)c1ccc(NC(=O)N[C@H]2CO[C@H]3[C@@H]2OC[C@H]3OCC(N)=O)cc1	·	·	·	·	·	36%[176 µM]
S=c1[nH]nc(-c2ccc(Cl)cc2)n1-c1ccc2c(c1)OCCO2	8%	-6%	-12%	-3%	-1%	?
COc1cc(/C=C(\C#N)C(=O)c2ccc(O)c(O)c2)cc(I)c1O	?	12%	25µM*	-4%	?	?
Cc1n[nH]c(=O)c2c(NC(=O)CSc3ccc(F)cc3)oc(C)c12	4%	0%	-3%	-1%	-4%	?
CCCCCNC(=O)Cc1csc2nc(C)c(-c3cc(C)n(-c4cccc(C)c4)n3)c(=O)n12	·	·	·	·	·	5%
CC(CNC(=O)c1n[nH]c(=O)c2ccccc12)(c1ccccc1)c1ccccc1	·	·	·	·	·	-1%
COc1nc2nc(CCc3ccccc3)n(C)c2cc1-c1cccc(CO)c1	·	·	·	·	·	11%[176 µM]
COc1ccc(Cl)cc1-c1n[nH]c(=S)n1C1CCCCC1	-15%	1%	-8%	-1%	?	40µM*
CCCCCCCCCCCCCCCC(=O)Nc1ccccc1	·	·	·	·	·	-1%
Fc1cccc(C[n+]2csc3ccccc32)c1	9%	1%	-16%	7%	5%	18µM*
O=[N+]([O-])c1ccc(C=NNc2ccccc2)cc1	-27%	0%	-9%	8%	-6%	?
COc1ccc(C2=CC3=C(Br)C(=O)C(C)(OC(=O)c4cccs4)C(=O)C3=CO2)cc1 (centres undefined)	?	27%	35µM*	-13%	-24%	6.3µM*
CC(=O)c1c[nH]c2cc(F)ccc12	·	·	·	·	·	3%
COc1ccc(-c2cc(C(=O)N3CCCCCC3)c3ccccc3n2)cc1	-15%	10%	-23%	20%	7%	-3%
Cc1ccc(NC(=S)NCc2ccc3c(c2)OCO3)c(C)c1	4%	1%	-12%	4%	3%	40µM*
CCn1cc(C(=O)NC(=S)Nc2ccccc2[N+](=O)[O-])cn1	-24%	-10%	-14%	-9%	-13%	?
